Bioassay records from PubChem.
miR-122 inh – raises miR-122 sensor activity in Huh7 cells. Huh7 psiCHECK-miR122 Renilla luciferase sensor, 48 h. activation, % at 12.5 µM. 340,000 tested, 0.14% active. AID 623901;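 active means mean activation of 30% or more, with every replicate also reaching 30%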;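 further: higher luciferase signal means stronger suppression of miR-122 activity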
Of the large screens only hits and unclear results are named; the others gave an inactive call. This is one part of a sample in which hits are shown more often than they occur.

Oc1ccc(-c2nc(-c3ccc(O)c(O)c3)cs2)cc1	miR-122 inh 30
Cc1noc(C)c1S(=O)(=O)N(C)C[C@@H]1Oc2c(NC(=O)C3CCOCC3)cccc2C(=O)N([C@@H](C)CO)C[C@@H]1C	none
C[C@@H]1CN([C@H](C)CO)C(=O)c2cc(/C=C/c3ccccc3)cnc2O[C@H]1CN(C)C(=O)c1cccc(F)c1	none
CO[C@H]1CN(C)C(=O)c2cc(NC(=O)c3nc4ccccc4s3)ccc2OC[C@H](C)N(Cc2ccncc2)C[C@H]1C	none
C[C@H]1CN([C@@H](C)CO)C(=O)c2cc(C#Cc3ccccc3)cnc2O[C@@H]1CN(C)Cc1ccccn1	none
C[C@H](NC(=O)C[C@H]1CC[C@@H]2[C@@H](COc3ccc(NS(=O)(=O)c4ccc(Cl)cc4)cc3C(=O)N2C)O1)c1ccccc1	miR-122 inh 45
CN1C(=O)c2cc(NC(=O)NCc3ccccc3)ccc2OC[C@@H]2O[C@H](CC(=O)NCC3CCCCC3)CC[C@@H]21	none
COCC#Cc1cnc2c(c1)C(=O)N([C@@H](C)CO)C[C@@H](C)[C@@H](CN(C)C(=O)C1CCOCC1)O2	none
CC(C)CC#Cc1ccc2c(c1)O[C@@H](CN(C)C(=O)C1CCOCC1)[C@H](C)CN([C@H](C)CO)S2(=O)=O	none
COc1ccc(C#Cc2ccc3c(c2)O[C@@H](CN(C)C(=O)NC2CCCCC2)[C@H](C)CN([C@H](C)CO)S3(=O)=O)cc1	none
CC(=O)N(C)C[C@H]1Oc2cc(C#C[C@@H](C)O)ccc2S(=O)(=O)N([C@H](C)CO)C[C@H]1C	none
C[C@H]1CN([C@@H](C)CO)C(=O)c2cccc(NC(=O)C3CCOCC3)c2O[C@@H]1CN(C)Cc1ccc(C(F)(F)F)cc1	none
CC(C)C#Cc1ccc2c(c1)O[C@@H](CN(C)C(=O)CN(C)C)[C@H](C)CN([C@H](C)CO)S2(=O)=O	none
C[C@H]1CN([C@@H](C)CO)C(=O)c2cc(-c3ccccc3)cnc2O[C@H]1CN(C)C(=O)Nc1ccc2c(c1)OCO2	none
C[C@@H]1CN([C@@H](C)CO)S(=O)(=O)c2ccc(-c3cccc(C#N)c3)cc2O[C@H]1CN(C)C(=O)Nc1ccccc1F	none
C[C@@H]1CN([C@@H](C)CO)S(=O)(=O)c2ccc(Br)cc2O[C@H]1CN(C)Cc1cccc(F)c1	none
C[C@H](O)C#Cc1ccc2c(c1)O[C@@H](CN(C)C(=O)Cc1ccccn1)[C@@H](C)CN([C@@H](C)CO)S2(=O)=O	none
COc1cccc(N2CCN(c3ncnc4c3[nH]c3ccc(F)cc34)CC2C)c1 (centres undefined)	miR-122 inh 32
CCCCCCCCCCn1c2c(c(=N)c3c1CCC3)CCC2	miR-122 inh 66
COCC(=O)Nc1ccc2c(c1)OC[C@@H](C)NC[C@H](C)[C@H](OC)CN(C)C2=O	none
COc1cc(/C=N/Nc2nc(Nc3ccc(C)cc3)nc(-n3nc(C)cc3C)n2)cc(OC)c1OC	miR-122 inh 47
C[C@H]1CN([C@@H](C)CO)C(=O)c2cc(/C=C/c3ccccc3)cnc2O[C@H]1CN(C)Cc1ccccc1F	none
C[C@@H]1CN([C@H](C)CO)S(=O)(=O)c2ccc(-c3ccccc3)cc2O[C@@H]1CN(C)Cc1cccnc1	none
CC(C)NC(=O)N(C)C[C@H]1Oc2cc(C3=CCCCC3)ccc2S(=O)(=O)N([C@@H](C)CO)C[C@H]1C	none
C[C@H](CO)N1C[C@H](C)[C@H](CN(C)C(=O)Nc2ccc3c(c2)OCO3)Oc2cc(C#Cc3ccccc3)ccc2S1(=O)=O	none
CCCC#Cc1ccc2c(c1)O[C@@H](CN(C)C(=O)CC)[C@H](C)CN([C@@H](C)CO)S2(=O)=O	none
COc1cccc(-c2cnc3c(c2)C(=O)N([C@H](C)CO)C[C@H](C)[C@H](CN(C)Cc2cccnc2)O3)c1	none
COCC(=O)N(C)C[C@H]1Oc2cc(-c3ccccc3)ccc2S(=O)(=O)N([C@@H](C)CO)C[C@@H]1C	none
COc1ccccc1-c1cnc2c(c1)C(=O)N([C@H](C)CO)C[C@H](C)[C@@H](CN(C)C(=O)c1ccccc1)O2	none
CNC[C@@H]1Oc2cc(C#C[C@H](C)O)ccc2S(=O)(=O)N([C@H](C)CO)C[C@H]1C	none
CO[C@@H]1CN(C)C(=O)c2cc(NC(=O)NC(C)C)ccc2OC[C@H](C)N(C(=O)NC(C)C)C[C@H]1C	none
C[C@H](CO)N1C[C@H](C)[C@@H](CN(C)CC2CCOCC2)Oc2ncc(-c3ccc(C#N)cc3)cc2C1=O	none
C[C@@H]1CN([C@@H](C)CO)C(=O)c2cc(C3=CCCCC3)cnc2O[C@H]1CN(C)Cc1cccc(F)c1	none
C[C@@H]1CN([C@@H](C)CO)C(=O)c2cc(-c3ccc(F)cc3)cnc2O[C@H]1CN(C)C(=O)c1ccccn1	none
C[C@H](O)C#Cc1ccc2c(c1)O[C@H](CN(C)C(=O)c1ccncc1)[C@@H](C)CN([C@@H](C)CO)S2(=O)=O	none
Cc1cc2[nH]c3c4ccccc4nc(C)c3c2cc1C	miR-122 inh 72
C[C@H]1CN([C@@H](C)CO)S(=O)(=O)c2ccc(C#Cc3ccccc3F)cc2O[C@H]1CN(C)C(=O)Cc1ccccc1	none
C[C@@H]1CN([C@@H](C)CO)S(=O)(=O)c2ccc(C#Cc3cccnc3)cc2O[C@H]1CN(C)CC1CCOCC1	none
